Test results: ChEMBL document CHEMBL2218924, “A broad activity screen in support of a chemogenomic map for kinase signalling research and drug discovery” (Biochem J, 2013)

Assays:
[1] = target: T1, Tyrosine-protein kinase ITK/TSK (Homo sapiens) (UniProt Q08881); details: at 10 µM
T1 sequence (whole entry): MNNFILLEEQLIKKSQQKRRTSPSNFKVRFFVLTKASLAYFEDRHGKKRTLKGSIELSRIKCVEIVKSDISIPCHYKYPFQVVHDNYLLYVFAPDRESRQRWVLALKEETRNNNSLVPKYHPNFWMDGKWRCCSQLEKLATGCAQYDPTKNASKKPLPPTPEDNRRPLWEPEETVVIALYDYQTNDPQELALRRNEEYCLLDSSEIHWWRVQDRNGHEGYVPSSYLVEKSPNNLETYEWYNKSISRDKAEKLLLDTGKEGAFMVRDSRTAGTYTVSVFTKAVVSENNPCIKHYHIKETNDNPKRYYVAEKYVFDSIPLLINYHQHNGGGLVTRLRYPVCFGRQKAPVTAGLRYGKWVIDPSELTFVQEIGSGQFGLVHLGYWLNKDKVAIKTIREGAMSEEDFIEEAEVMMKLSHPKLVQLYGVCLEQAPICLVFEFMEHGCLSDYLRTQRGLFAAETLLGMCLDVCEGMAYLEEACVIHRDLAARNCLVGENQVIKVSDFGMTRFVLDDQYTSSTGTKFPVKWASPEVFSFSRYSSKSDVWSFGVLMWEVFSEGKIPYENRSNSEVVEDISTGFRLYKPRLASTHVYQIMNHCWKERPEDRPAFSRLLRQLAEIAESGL

[2] = target: Tyrosine-protein kinase JAK2 (Homo sapiens) (UniProt O60674); details: at 1 µM
[3] = target: Tyrosine-protein kinase JAK2 (Homo sapiens) (UniProt O60674); details: at 10 µM
[4] = target: T2, Tyrosine-protein kinase JAK3 (Homo sapiens) (UniProt P52333); details: at 1 µM
T2 sequence (whole entry): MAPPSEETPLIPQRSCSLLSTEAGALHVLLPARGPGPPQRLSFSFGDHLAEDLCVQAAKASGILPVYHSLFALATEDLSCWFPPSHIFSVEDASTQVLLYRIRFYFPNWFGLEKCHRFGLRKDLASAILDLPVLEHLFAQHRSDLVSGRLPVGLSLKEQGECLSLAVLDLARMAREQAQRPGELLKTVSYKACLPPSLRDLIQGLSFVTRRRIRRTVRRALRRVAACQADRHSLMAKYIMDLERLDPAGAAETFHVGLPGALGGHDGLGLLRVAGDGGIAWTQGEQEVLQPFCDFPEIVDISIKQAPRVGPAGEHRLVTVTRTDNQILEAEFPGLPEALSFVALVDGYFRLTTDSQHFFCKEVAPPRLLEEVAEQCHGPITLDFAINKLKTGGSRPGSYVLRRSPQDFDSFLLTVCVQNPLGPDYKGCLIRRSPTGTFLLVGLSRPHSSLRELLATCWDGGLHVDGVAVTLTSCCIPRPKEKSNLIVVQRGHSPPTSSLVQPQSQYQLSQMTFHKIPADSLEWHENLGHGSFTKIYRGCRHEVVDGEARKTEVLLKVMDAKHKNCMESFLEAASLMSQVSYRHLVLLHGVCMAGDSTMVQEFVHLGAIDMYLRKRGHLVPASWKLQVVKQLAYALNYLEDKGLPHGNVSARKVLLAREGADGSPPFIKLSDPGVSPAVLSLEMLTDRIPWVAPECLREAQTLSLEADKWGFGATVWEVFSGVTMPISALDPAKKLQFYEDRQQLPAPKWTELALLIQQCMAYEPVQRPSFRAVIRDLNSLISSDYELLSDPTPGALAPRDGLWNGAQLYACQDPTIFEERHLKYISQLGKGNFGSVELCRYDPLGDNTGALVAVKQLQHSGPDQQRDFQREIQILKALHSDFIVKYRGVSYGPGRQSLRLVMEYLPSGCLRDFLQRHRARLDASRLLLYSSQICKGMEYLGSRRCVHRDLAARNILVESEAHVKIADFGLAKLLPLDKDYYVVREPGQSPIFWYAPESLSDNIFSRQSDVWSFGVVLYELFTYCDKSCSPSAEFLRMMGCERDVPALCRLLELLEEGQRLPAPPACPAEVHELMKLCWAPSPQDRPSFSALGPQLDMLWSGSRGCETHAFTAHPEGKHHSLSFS

[5] = target: T2, Tyrosine-protein kinase JAK3 (Homo sapiens); details: at 10 µM
[6] = target: Mitogen-activated protein kinase 8 (Homo sapiens) (UniProt P45983); details: at 1 µM
[7] = target: Mitogen-activated protein kinase 8 (Homo sapiens) (UniProt P45983); details: at 10 µM
[8] = target: Mitogen-activated protein kinase 9 (Homo sapiens) (UniProt P45984); details: at 1 µM
[9] = target: Mitogen-activated protein kinase 9 (Homo sapiens) (UniProt P45984); details: at 10 µM
[10] = target: Mitogen-activated protein kinase 10 (Homo sapiens) (UniProt P53779); details: at 1 µM
[11] = target: Mitogen-activated protein kinase 10 (Homo sapiens) (UniProt P53779); details: at 10 µM
[12] = target: Vascular endothelial growth factor receptor 2 (Homo sapiens) (UniProt P35968); details: at 1 µM
[13] = target: Vascular endothelial growth factor receptor 2 (Homo sapiens) (UniProt P35968); details: at 10 µM
[14] = target: LIM domain kinase 1 (Homo sapiens) (UniProt P53667); details: at 1 µM
[15] = target: LIM domain kinase 1 (Homo sapiens) (UniProt P53667); details: at 10 µM
[16] = target: T3, Serine/threonine-protein kinase STK11 (Homo sapiens) (UniProt Q15831); details: at 1 µM
T3 sequence (whole entry): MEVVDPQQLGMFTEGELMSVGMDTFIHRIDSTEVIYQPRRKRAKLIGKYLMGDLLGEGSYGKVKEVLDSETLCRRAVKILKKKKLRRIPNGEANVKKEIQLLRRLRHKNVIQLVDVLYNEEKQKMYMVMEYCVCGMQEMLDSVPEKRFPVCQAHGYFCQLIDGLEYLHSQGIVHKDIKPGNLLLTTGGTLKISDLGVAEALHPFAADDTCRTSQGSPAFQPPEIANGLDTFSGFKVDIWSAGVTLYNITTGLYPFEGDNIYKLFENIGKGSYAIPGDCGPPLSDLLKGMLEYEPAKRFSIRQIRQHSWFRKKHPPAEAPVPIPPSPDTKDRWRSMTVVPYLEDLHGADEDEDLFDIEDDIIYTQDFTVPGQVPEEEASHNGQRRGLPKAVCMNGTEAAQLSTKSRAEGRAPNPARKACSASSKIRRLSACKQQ

[17] = target: T3, Serine/threonine-protein kinase STK11 (Homo sapiens); details: at 10 µM
[18] = target: Serine/threonine-protein kinase 10 (Homo sapiens) (UniProt O94804); details: at 1 µM
[19] = target: Serine/threonine-protein kinase 10 (Homo sapiens) (UniProt O94804); details: at 10 µM
[20] = target: Tyrosine-protein kinase Lck (Homo sapiens) (UniProt P06239); details: at 1 µM
Tyrosine-protein kinase Lck (Homo sapiens), sequence (P06239 2-509 limits assumed): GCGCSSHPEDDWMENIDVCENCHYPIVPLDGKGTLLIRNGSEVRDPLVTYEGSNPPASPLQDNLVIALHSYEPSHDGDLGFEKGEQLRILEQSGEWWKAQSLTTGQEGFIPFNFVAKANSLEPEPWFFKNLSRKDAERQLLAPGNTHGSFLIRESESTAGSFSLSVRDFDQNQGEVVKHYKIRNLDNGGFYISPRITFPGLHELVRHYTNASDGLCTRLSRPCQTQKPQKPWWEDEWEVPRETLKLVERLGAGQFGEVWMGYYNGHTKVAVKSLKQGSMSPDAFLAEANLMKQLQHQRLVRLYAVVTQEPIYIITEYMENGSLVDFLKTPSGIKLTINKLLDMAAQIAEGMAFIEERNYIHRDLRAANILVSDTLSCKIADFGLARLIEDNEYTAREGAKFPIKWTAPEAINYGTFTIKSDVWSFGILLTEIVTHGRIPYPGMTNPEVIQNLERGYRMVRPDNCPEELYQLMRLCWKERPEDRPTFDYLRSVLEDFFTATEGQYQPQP

Tyrosine-protein kinase JAK2 (Homo sapiens), sequence (O60674 whole entry): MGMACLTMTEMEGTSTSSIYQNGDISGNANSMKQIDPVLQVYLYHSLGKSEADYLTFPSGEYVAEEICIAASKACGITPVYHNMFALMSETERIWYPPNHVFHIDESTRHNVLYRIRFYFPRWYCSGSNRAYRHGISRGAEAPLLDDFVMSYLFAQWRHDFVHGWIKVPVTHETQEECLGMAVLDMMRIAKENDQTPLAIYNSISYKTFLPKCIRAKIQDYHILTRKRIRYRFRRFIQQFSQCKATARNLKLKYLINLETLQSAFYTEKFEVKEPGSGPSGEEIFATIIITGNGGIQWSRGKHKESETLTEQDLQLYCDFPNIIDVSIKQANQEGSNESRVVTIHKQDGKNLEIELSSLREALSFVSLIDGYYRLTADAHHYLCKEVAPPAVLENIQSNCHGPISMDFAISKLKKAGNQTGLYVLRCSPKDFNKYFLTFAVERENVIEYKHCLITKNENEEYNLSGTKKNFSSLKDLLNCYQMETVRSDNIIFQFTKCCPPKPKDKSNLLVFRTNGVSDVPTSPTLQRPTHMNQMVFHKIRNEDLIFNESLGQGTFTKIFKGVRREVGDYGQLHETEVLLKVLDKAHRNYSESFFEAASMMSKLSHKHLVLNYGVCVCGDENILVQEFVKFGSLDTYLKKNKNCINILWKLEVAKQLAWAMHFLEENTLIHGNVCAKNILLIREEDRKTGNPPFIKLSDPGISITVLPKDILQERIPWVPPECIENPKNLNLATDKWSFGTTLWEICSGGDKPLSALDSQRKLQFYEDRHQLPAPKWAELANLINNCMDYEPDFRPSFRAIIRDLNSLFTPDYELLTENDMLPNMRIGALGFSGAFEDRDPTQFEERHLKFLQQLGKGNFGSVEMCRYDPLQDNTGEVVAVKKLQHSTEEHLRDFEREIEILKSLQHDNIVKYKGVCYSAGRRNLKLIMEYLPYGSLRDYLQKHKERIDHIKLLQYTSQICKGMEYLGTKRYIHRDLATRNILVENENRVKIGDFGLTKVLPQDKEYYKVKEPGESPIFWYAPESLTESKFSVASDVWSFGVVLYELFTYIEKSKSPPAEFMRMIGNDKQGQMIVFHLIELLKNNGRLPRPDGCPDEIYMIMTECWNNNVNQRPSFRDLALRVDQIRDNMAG
Mitogen-activated protein kinase 9 (Homo sapiens), sequence (P45984 whole entry, looked up): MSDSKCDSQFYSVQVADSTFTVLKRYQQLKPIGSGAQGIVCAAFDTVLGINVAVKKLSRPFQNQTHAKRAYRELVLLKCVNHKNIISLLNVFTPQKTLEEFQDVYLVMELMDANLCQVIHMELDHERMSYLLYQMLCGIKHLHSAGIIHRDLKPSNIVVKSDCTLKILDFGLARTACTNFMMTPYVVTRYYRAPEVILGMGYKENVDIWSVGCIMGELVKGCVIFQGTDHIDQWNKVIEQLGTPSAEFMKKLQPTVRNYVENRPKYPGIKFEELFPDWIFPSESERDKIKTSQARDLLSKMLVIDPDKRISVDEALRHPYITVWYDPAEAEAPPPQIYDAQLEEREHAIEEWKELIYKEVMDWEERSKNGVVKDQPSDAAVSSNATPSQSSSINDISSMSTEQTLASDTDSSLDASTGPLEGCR
Serine/threonine-protein kinase 10 (Homo sapiens), sequence (O94804 whole entry, looked up): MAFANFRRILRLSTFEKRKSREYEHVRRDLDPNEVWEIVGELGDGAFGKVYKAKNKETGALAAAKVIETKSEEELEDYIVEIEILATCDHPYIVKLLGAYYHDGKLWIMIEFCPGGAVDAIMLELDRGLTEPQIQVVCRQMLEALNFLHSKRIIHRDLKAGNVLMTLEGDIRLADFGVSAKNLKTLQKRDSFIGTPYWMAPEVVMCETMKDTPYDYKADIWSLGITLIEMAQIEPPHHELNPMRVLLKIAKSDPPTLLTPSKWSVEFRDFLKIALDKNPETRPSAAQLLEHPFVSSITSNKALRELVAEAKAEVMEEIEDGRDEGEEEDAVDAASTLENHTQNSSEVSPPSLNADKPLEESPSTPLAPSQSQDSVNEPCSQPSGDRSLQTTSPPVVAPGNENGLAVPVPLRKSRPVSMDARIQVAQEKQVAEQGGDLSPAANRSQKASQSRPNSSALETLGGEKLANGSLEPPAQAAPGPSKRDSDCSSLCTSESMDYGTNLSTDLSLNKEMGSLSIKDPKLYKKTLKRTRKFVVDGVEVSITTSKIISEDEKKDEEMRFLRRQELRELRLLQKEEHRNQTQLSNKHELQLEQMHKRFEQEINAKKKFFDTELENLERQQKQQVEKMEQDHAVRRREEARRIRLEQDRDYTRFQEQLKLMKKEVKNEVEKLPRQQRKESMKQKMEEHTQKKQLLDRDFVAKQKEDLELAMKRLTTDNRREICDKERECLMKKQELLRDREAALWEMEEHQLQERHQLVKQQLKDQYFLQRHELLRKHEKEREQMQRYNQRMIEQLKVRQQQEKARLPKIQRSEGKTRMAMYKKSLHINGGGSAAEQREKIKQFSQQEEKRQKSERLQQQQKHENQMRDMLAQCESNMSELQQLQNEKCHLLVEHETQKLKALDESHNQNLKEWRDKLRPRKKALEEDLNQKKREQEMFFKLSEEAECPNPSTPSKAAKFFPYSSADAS
Mitogen-activated protein kinase 8 (Homo sapiens), sequence (P45983 whole entry): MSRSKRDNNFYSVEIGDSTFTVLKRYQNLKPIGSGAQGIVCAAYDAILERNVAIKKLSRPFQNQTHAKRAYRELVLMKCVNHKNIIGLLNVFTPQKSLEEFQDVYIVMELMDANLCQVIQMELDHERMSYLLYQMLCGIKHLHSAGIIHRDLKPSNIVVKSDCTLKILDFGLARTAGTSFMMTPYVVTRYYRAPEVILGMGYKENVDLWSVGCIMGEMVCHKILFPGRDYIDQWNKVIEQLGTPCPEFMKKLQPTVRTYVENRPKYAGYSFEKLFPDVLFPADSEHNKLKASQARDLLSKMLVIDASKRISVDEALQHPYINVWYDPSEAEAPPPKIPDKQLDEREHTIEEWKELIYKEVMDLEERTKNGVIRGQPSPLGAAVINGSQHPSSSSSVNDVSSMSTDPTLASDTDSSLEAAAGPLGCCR
Mitogen-activated protein kinase 10 (Homo sapiens), sequence (P53779 whole entry): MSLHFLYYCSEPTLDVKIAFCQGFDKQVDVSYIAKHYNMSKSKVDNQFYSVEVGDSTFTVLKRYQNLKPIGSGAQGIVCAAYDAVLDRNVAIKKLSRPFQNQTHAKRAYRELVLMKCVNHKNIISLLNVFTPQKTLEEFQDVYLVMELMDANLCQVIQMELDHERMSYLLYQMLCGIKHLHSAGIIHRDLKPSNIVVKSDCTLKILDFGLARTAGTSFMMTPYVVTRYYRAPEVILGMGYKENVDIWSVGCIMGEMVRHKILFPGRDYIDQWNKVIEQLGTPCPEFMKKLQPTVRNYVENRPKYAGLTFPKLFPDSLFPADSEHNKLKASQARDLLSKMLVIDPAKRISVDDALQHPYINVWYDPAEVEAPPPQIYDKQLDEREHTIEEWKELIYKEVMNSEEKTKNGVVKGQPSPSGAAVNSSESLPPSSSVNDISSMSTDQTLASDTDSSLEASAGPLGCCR
LIM domain kinase 1 (Homo sapiens), sequence (P53667 whole entry, looked up, the tested form may be a part): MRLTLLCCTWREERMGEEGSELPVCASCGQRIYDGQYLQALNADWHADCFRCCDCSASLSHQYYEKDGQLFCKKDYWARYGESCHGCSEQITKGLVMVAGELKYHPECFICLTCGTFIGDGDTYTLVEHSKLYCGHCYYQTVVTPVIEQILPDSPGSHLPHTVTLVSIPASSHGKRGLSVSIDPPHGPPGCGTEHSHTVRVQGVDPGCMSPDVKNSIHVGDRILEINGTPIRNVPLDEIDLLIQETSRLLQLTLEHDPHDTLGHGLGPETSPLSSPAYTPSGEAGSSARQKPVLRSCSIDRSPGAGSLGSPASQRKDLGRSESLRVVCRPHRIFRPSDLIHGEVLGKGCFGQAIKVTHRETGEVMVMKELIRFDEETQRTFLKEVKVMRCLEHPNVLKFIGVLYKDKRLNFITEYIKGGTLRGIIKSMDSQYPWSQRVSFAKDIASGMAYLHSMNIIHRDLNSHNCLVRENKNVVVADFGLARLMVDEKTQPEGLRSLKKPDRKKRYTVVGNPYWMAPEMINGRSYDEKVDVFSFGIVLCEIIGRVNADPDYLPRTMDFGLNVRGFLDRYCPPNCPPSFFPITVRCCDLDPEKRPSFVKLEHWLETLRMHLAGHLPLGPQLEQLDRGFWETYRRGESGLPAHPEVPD

Structure (SMILES)	residual activity [1]	residual activity [2]	residual activity [3]	residual activity [4]	residual activity [5]	residual activity [6]	residual activity [7]	residual activity [8]	residual activity [9]	residual activity [10]	residual activity [11]	residual activity [12]	residual activity [13]	residual activity [14]	residual activity [15]	residual activity [16]	residual activity [17]	residual activity [18]	residual activity [19]	residual activity [20]
CC(=O)O/N=C1\C(=C2\C(=O)Nc3cc(Br)ccc32)Nc2ccccc21	39%	103%	71%	75%	26%	98%	94%	91%	94%	77%	61%	67%	5%	83%	50%	98%	92%	53%	46%	16%
O=c1cc(-c2cccc3c2Sc2ccccc2S3)oc(N2CCOCC2)c1	99%	98%	111%	114%	113%	108%	97%	103%	100%	91%	89%	90%	89%	98%	92%	95%	99%	98%	101%	103%
O=C1NC(=O)/C(=C/c2ccc3c(c2)OC(F)(F)O3)S1	108%	101%	97%	94%	63%	106%	106%	106%	102%	81%	83%	105%	97%	110%	88%	102%	94%	89%	89%	125%
O=Nc1c(-c2c(O)[nH]c3ccccc23)[nH]c2ccccc12	1%	92%	11%	21%	2%	63%	70%	55%	17%	7%	-2%	4%	1%	61%	21%	83%	44%	66%	71%	13%
COc1ccc(C(=O)Nc2sc3c(c2C(N)=O)CCCC3)cc1OC	96%	80%	101%	99%	100%	106%	68%	99%	94%	66%	69%	71%	75%	102%	86%	104%	105%	100%	87%	100%
CO[C@@H]1[C@H](N(C)C(=O)c2ccccc2)C[C@H]2O[C@]1(C)n1c3ccccc3c3c4c(c5c6ccccc6n2c5c31)C(=O)NC4	31%	7%	2%	1%	1%	92%	67%	99%	91%	50%	27%	3%	2%	22%	4%	95%	93%	21%	9%	13%
